# PubChem BioAssay (NCI)
# The panel holds about 83,000 compounds, 20% with a hit somewhere; the sample as a whole holds those more often.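 How to read the values: 0–100, growth inhibition (40 = 60% inhibited); 0, no net growth; -100 to 0, cell death (-40 = 40% of starting cells died; -100 = all dead).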 Values without a mark were called inactive. Calls of active or inactive are those of the source. How the source made its calls: active means growth percent below 10; inactive means the rest.
# Legend:
# Assay in all cases: NCI-60 one-dose screen, 48 h (100 = growth as untreated, 0 = no growth, -100 = all killed)
# Conditions in all cases: 10 µM unless noted
# [1] = test system: NCI-H23 lung
# [2] = test system: NCI-H226 lung
# [3] = test system: NCI-H322M lung
# [4] = test system: HOP-62 NSCLC
# [5] = test system: NCI-H460 lung
# [6] = test system: HOP-92 NSCLC
# [7] = test system: NCI-H522 lung
# [8] = test system: A549/ATCC NSCLC
# [9] = test system: 786-0 renal
# [10] = test system: COLO 205 colon
# [11] = test system: DU-145 prostate
# [12] = test system: K-562 leukemia
# [13] = test system: MALME-3M melanoma
# [14] = test system: MDA-MB-231 breast
# [15] = test system: RXF 393 renal
# [16] = test system: SF-268 CNS
# [17] = test system: SF-295 CNS
# [18] = test system: SF-539 CNS
# [19] = test system: UACC-257 melanoma
# [20] = test system: M14 melanoma
Compound,growth [1],growth [2],growth [3],growth [4],growth [5],growth [6],growth [7],growth [8],growth [9],growth [10],growth [11],growth [12],growth [13],growth [14],growth [15],growth [16],growth [17],growth [18],growth [19],growth [20]
O=C(COc1cccc(/C=C2/Oc3ccccc3C2=O)c1)Nc1nccs1,61.6%,99.3%,95.7%,93.3%,103%,-51.4% (active),-9.74% (active),88.2%,90.7%,235%,104%,43.3%,-71% (active),66.1%,2.9% (active),30.3%,203%,64.7%,89.4%,99.7%
NS(=O)(=O)N(c1cc(C(F)(F)F)cc(C(F)(F)F)c1)C1CCN(Cc2ccc(F)cc2)CC1,55.5%,69.3%,81.7%,77.3%,58.4%,34.9%,43.2%,66.5%,55.5%,-62.7% (active),99%,26.1%,29%,67.7%,41.7%,79.9%,81.6%,83.1%,62.1%,46.6%
O=c1c2c3c(sc2n2c(CCl)nnc2n1Cc1ccccc1)CCCC3,-42.1% (active),-60.9% (active),-97% (active),54.7%,-11.5% (active),-81.7% (active),-57.1% (active),28.5%,-18% (active),-39.1% (active),-11.9% (active),-65.2% (active),-71.4% (active),-60.2% (active),-39.1% (active),-59.2% (active),126%,-85.5% (active),-53.6% (active),-49.9% (active)
O=C1OC2C(I)C3CC2C1C3c1ccccc1 (stereo not given),94.8%,105%,139%,88.9%,117%,93.7%,110%,110%,95.2%,125%,107%,104%,136%,96.8%,113%,106%,172%,94.1%,121%,101%
CCCCCCCCCCCCNC(=O)[C@H]1CSC(c2ccc(OC)c(F)c2)N1 (stereo not given in full),-78.2% (active),-71.4% (active),-98.4% (active),-81.8% (active),-71.8% (active),-93.8% (active),-73.5% (active),-88.5% (active),-96.6% (active),-81.5% (active),-87.6% (active),-52.7% (active),-92.3% (active),-88.3% (active),-96.1% (active),-69.2% (active),-88.4% (active),-94.3% (active),-94.1% (active),-89.6% (active)
Cc1cc(N/N=C/c2nc(-c3ccc(Cl)cc3)oc2C)c2cc(Br)ccc2n1,96.4%,92.9%,72.5%,100%,-47.4% (active),69.6%,-1.02% (active),17.1%,24.6%,91.6%,31.9%,0% (active),7.27% (active),70.4%,98.6%,68.5%,105%,87.3%,101%,40.6%
OC(c1cc(-c2ccccc2)nc2ccc(Cl)cc12)C1CCCCN1 (stereo not given),66.9%,71.3%,41.8%,93.3%,-16.8% (active),6.52% (active),59.7%,21.7%,66.8%,-60.9% (active),60.1%,-18.4% (active),-41.3% (active),-30.5% (active),56.3%,60.7%,96.2%,67.5%,70.9%,-66.3% (active)
Fc1ccc(Cc2ccc(F)cc2)cc1,102%,99.9%,105%,106%,108%,100%,90%,103%,107%,108%,113%,96.7%,106%,107%,118%,101%,113%,102%,108%,106%
C/C(=C(/c1ccc(O)cc1)c1ccc(Cl)cc1)c1ccccc1,-62.5% (active),-80.4% (active),-95% (active),-90.8% (active),-91.2% (active),-96% (active),-78% (active),-85.8% (active),-89.3% (active),-82.8% (active),-75.2% (active),-1.81% (active),-94.6% (active),-83.3% (active),-79.3% (active),-83.4% (active),-95.1% (active),-96% (active),-74.6% (active),-78.1% (active)
c1ccc(CSc2ncnc3nc[nH]c23)nc1,99.1%,91.4%,103%,92.2%,104%,135%,82.7%,106%,92.4%,121%,113%,96.7%,103%,97.6%,119%,109%,104%,99.5%,120%,101%
O=C1/C(=C\c2cn(C(=O)c3ccc(Cl)cc3)c3ccccc23)c2ccccc2N1c1c(Cl)cccc1Cl,97.2%,94.9%,112%,94.2%,111%,79.9%,90.9%,110%,90.7%,123%,120%,115%,106%,103%,151%,99.9%,127%,104%,123%,104%
O=C1/C(=C/c2ccc(Cl)c(Cl)c2)CN(C(=O)CCN2CCC(=NO)CC2)C/C1=C\c1ccc(Cl)c(Cl)c1,-73.4% (active),-40.6% (active),-78.7% (active),-88.2% (active),-66% (active),-53.2% (active),-90.4% (active),-34.6% (active),-79.6% (active),-84.6% (active),-82.8% (active),-27% (active),-81.7% (active),-90.5% (active),-88.8% (active),-82.6% (active),-88.5% (active),-93.7% (active),-85.5% (active),-49.7% (active)
Cc1nn(-c2ccccc2)c2nc(C)n(-c3ccc(Br)cc3)c(=O)c12,16%,49%,51.3%,35.1%,7.92% (active),56.3%,-14.1% (active),21.3%,43.3%,1.32% (active),8.77% (active),9.29% (active),45.9%,50.3%,-15.8% (active),51.2%,4.98% (active),-5.52% (active),60%,9.88% (active)
CCN(CC)Cc1cc(Nc2c3ccc(Cl)cc3nc3c(C)cccc23)ccc1O,-75.5% (active),-28.1% (active),-25.6% (active),-74.6% (active),-78.1% (active),-62.7% (active),-77.2% (active),-15.5% (active),-91.6% (active),-92.4% (active),2.09% (active),-31% (active),-87% (active),-48.6% (active),-74.3% (active),-79.8% (active),-43.6% (active),-96.5% (active),-85.2% (active),-88.5% (active)
Cc1ccc2c(c1)C(=O)/C(=C/c1ccc(OCC(=O)c3ccccc3)cc1)O2,84.7%,69.4%,108%,87.5%,108%,66.8%,89.2%,81.6%,86.8%,107%,107%,106%,114%,84%,89%,101%,78.8%,92.9%,90.1%,95.8%
Cc1ccc2c(c1)C(=O)c1c-2c(OCCCN(C)C)nc2ccccc12,7.88% (active),32.8%,19.6%,19.9%,-8.22% (active),-10.7% (active),-11% (active),-43.9% (active),44.7%,-30.6% (active),34.3%,-59.4% (active),-71.7% (active),-22.7% (active),30.1%,30.8%,60%,14.4%,69.5%,-82.2% (active)
